The panel holds about 83,000 compounds, 20% with a hit somewhere; the sample as a whole holds those more often.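 For each line, cells grew in 96-well plates with the test compound present at a single concentration for 48 hours.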 Values without a mark were called inactive. Calls of active or inactive are those of the source. How the source made its calls: active means growth percent below 10; inactive means the rest.

The test concerns HL-60(TB) leukemia. Description: NCI-60 one-dose screen, 48 h (100 = growth as untreated, 0 = no growth, -100 = all killed). The note with it: 10 µM unless noted.
With `O=C(Nc1cn[nH]c1-c1nc2ccc(CN3CCOCC3)cc2[nH]1)NC1CC1`, the growth is -27.1% (active).

Consider `CCCCCCCCCCCCCCCCCCOc1ccc(CC(=O)OCC[N+](C)(C)C)cc1`, for which the growth was 2.32% (active).

Take `O=C(CSc1nccc(Nc2ccc(S(=O)(=O)Nc3nccs3)cc2)n1)c1ccc(C(F)(F)F)cc1`: the growth is 103%.

(Values after PubChem BioAssay (NCI).)
